Data reported in ChEMBL document CHEMBL3988442, “University of Dundee, Small-Polar-MMV Screening Library” (2021).
For part of these data: Measured potencies and affinities stand elsewhere.

How the values were obtained:
Parameters in all cases: scale not given: direction of the effect not stated beside the values
[1] = target: Protein translocase subunit SecA (Escherichia coli (strain K12)) (UniProt P10408); assay: Assay to Identify E. coli SecA ATPase Inhibitors; assay type: functional; settings: 30 µM
[2] = target: T1, Ubiquitin-activating enzyme e1, putative (Leishmania donovani (strain BPK282A1)) (UniProt E9BSI1); assay: Leishmania donovani Ubiquitin Activating Enzyme (LdE1); assay type: functional; settings: 30 µM
T1 sequence (whole entry): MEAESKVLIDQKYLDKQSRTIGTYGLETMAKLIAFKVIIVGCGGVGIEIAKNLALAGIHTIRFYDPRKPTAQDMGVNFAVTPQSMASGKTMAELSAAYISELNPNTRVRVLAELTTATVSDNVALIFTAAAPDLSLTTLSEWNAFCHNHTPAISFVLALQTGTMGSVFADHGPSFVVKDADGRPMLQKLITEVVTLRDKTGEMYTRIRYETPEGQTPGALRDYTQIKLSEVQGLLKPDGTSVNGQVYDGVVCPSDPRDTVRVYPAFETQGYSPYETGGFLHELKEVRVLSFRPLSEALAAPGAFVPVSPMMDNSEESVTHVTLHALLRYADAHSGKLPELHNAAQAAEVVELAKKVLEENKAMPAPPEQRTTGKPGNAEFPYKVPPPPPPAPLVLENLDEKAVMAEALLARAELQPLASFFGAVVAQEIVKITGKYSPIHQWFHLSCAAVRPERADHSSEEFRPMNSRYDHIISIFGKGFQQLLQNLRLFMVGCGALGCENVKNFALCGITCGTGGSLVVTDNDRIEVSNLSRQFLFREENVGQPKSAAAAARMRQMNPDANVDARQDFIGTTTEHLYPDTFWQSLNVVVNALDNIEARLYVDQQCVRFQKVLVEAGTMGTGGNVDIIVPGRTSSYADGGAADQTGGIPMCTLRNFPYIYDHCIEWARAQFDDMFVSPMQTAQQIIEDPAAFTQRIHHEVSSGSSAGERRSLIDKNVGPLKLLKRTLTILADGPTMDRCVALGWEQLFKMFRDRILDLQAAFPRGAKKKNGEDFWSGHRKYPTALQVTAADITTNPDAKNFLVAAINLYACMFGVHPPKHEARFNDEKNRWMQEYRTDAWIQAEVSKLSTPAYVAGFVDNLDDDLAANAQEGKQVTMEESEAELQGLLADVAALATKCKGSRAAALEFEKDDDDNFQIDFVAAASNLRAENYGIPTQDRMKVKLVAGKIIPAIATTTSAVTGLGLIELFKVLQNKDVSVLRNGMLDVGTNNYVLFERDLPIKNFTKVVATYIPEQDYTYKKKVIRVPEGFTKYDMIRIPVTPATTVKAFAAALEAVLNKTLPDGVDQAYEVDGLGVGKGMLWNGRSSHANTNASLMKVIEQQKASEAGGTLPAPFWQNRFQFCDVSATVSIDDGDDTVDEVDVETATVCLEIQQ

[3] = target: T2, Aspartate--tRNA(Asp/Asn) ligase (Mycobacterium tuberculosis (strain ATCC 25618 / H37Rv)) (UniProt P9WFW3); assay: Assay for Asp RNA synthetase-1 from Mycobacterium tuberculosis; assay type: functional; settings: 30 µM; also: in the data most compounds retested in dose-response had high values
T2 sequence (whole entry): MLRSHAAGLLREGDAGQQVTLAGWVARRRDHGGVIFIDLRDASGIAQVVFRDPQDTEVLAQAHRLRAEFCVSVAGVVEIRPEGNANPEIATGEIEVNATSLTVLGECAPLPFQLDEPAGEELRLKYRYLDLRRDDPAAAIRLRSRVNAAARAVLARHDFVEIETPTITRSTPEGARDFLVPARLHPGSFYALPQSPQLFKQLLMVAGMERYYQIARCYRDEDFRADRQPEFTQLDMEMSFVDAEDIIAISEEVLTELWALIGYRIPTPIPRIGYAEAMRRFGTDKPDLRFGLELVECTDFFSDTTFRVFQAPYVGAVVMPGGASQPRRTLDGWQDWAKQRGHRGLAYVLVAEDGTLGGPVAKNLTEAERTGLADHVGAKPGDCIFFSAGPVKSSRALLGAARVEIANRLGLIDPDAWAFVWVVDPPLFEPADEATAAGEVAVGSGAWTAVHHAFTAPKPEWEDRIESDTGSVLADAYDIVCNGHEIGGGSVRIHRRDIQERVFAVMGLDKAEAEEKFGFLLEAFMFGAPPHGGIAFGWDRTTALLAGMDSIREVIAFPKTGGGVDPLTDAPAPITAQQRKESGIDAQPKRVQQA

[4] = target: AMP-activated protein kinase, AMPK (Homo sapiens) (UniProt P54646+O43741+P54619+Q9UGJ0+Q9Y478+Q13131+Q9UGI9); assay: AMP-dependent Kinase enzyme assay. An in vitro enzyme assay that detects ADP turnover that is directly proportional to AMPK activity. This uses naive AMPK that is activated during the assay with MK-8722; assay type: functional; settings: 30 µM
[5] = target: Sialic acid-binding Ig-like lectin 9 (Homo sapiens) (UniProt Q9Y336); assay: Hs-Siglec9 ALPHAscreen SOP 20170721; settings: 10 µM
[6] = tested on: Trypanosoma cruzi; assay: Trypanosoma cruzi phosphomannomutase and mannose-1-phosphate guanylyltransferase assay; assay type: functional; settings: 10 µM
[7] = target: T3, Arginase-2, mitochondrial (Homo sapiens) (UniProt P78540); assay: in vitro enzyme assay to detect the production of urea directly proportional to the activity of Arginase II; assay type: functional; settings: 33.3 µM; also: in the data most compounds retested in dose-response had high values
T3 sequence (whole entry): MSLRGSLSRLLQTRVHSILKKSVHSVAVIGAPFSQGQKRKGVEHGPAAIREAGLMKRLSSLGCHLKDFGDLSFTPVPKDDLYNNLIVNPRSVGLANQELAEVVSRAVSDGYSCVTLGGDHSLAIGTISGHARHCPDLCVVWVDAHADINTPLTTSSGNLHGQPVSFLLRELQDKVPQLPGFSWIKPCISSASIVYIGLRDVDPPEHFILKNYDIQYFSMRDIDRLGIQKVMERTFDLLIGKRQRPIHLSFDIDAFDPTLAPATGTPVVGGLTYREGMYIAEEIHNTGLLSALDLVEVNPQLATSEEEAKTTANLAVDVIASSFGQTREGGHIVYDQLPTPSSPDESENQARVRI

[8] = target: T4, Proteasome subunit beta (Trypanosoma cruzi) (UniProt O96673); assay: Trypanosoma cruzi proteasome chymotrypsin-like activity (TcProtChymo) assay.; also: in the data most compounds retested in dose-response had high values; assay type: functional; settings: 9.37 µM
T4 sequence (whole entry): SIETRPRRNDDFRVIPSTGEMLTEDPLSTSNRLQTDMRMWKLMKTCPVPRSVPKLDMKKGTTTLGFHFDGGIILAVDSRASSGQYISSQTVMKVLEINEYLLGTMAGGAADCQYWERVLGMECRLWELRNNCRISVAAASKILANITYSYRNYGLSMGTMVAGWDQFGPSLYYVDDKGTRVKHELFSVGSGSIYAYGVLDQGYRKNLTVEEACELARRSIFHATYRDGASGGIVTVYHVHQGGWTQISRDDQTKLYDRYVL

[9] = organism: Homo sapiens; assay: To identify inhibition of the IFN signalling (Jak-Stat) pathway via expression of an eGFP reporter gene under the control of an IFN-stimulated response element (ISRE) containing MxA promoter.; assay type: functional; settings: 30 µM
[10] = target: Shiga toxin 2 (Escherichia coli O157:H7) (UniProt P09385+P09386); assay: E. coli 0.157:H7 Shiga Toxin SOP - stx2 screening assay; assay type: functional; settings: 30 µM
[11] = target: T5, Tyrosyl-tRNA synthetase, putative (Trypanosoma cruzi (strain CL Brener)) (UniProt Q4DSP6); assay: Trypanosoma cruzi tyrosyl tRNA synthetase (TcYRS) _High Tyrosine SOP; assay type: functional; settings: 30 µM; also: in the data most compounds retested in dose-response had high values
T5 sequence (whole entry): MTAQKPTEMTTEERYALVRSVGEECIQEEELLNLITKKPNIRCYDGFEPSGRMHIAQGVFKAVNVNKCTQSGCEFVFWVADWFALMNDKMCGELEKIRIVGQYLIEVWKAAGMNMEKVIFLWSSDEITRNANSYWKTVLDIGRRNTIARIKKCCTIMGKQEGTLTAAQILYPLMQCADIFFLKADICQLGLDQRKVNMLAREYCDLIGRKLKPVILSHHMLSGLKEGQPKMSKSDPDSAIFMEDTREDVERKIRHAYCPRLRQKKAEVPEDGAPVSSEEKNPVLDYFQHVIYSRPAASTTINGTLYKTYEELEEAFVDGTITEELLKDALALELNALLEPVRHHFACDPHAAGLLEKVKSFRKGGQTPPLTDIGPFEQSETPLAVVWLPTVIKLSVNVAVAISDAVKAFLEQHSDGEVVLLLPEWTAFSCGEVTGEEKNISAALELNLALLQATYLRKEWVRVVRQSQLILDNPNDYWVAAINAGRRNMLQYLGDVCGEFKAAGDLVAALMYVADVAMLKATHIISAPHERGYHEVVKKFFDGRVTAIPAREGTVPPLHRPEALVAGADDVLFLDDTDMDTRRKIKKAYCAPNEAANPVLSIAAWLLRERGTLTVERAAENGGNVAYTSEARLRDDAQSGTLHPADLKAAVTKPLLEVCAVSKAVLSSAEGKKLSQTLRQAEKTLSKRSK

[12] = target: T5, Tyrosyl-tRNA synthetase, putative (Trypanosoma cruzi (strain CL Brener)); assay: Trypanosoma cruzi tyrosyl tRNA synthetase (TcYRS) SOP; assay type: functional; settings: 30 µM
[13] = target: Chromo domain-containing protein 1 (Saccharomyces cerevisiae (strain ATCC 204508 / S288c) (Baker's yeast)) (UniProt P32657); assay: ScCHD-1 Enzyme Inhibition Assay; assay type: functional; settings: 30 µM; also: in the data most compounds retested in dose-response had high values
Chromo domain-containing protein 1 (Saccharomyces cerevisiae (strain ATCC 204508 / S288c) (Baker's yeast)), sequence (P32657 whole entry, the tested form may be a part): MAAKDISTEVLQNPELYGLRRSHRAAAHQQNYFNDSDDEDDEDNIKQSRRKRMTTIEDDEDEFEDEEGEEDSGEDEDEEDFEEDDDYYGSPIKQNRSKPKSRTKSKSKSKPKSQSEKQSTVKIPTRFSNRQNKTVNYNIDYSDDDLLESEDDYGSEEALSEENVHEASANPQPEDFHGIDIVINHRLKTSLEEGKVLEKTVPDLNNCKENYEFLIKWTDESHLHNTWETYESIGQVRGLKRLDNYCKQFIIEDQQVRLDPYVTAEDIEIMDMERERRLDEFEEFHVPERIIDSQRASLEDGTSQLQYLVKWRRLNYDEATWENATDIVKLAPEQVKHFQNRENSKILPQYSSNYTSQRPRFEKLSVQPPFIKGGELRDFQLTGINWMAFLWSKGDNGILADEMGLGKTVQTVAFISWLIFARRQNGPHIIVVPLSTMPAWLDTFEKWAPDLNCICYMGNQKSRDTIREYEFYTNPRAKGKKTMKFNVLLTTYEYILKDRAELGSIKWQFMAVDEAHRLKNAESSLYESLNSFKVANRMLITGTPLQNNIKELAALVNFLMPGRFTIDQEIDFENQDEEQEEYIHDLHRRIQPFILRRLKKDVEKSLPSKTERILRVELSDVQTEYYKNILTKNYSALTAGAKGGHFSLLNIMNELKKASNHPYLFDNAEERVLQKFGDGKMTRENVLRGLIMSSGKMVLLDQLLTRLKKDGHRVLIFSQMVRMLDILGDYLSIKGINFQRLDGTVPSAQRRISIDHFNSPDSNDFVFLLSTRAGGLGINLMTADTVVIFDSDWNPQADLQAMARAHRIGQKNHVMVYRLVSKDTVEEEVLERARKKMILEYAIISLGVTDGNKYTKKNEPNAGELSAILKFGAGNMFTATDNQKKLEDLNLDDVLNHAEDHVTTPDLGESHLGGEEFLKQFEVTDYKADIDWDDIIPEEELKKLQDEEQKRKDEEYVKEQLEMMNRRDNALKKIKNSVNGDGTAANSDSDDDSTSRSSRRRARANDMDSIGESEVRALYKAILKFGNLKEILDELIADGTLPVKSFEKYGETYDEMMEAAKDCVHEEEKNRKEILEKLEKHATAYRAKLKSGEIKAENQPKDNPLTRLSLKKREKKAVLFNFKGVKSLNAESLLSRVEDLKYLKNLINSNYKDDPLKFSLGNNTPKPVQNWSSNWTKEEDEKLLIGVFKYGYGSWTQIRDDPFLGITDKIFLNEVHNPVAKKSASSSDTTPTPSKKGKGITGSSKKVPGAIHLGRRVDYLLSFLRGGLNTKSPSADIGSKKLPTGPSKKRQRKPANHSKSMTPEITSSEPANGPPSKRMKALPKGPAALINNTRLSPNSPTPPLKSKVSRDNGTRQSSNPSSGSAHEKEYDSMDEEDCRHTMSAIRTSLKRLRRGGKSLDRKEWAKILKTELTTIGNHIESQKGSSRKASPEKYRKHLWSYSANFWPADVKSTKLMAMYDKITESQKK

Sialic acid-binding Ig-like lectin 9 (Homo sapiens), sequence (Q9Y336 whole entry): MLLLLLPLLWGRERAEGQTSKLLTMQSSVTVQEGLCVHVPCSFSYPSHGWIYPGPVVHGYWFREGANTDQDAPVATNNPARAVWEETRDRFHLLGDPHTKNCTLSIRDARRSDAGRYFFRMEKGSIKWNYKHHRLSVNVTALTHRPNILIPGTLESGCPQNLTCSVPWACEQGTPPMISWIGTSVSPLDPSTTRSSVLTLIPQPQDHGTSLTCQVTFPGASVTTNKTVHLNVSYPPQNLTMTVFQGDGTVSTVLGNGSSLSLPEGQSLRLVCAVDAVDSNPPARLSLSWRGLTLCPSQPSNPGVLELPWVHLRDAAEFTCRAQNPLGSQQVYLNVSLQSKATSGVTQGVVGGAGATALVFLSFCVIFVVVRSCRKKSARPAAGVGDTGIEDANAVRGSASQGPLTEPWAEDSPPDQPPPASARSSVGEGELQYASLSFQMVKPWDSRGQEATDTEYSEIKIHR
Protein translocase subunit SecA (Escherichia coli (strain K12)), sequence (P10408 whole entry): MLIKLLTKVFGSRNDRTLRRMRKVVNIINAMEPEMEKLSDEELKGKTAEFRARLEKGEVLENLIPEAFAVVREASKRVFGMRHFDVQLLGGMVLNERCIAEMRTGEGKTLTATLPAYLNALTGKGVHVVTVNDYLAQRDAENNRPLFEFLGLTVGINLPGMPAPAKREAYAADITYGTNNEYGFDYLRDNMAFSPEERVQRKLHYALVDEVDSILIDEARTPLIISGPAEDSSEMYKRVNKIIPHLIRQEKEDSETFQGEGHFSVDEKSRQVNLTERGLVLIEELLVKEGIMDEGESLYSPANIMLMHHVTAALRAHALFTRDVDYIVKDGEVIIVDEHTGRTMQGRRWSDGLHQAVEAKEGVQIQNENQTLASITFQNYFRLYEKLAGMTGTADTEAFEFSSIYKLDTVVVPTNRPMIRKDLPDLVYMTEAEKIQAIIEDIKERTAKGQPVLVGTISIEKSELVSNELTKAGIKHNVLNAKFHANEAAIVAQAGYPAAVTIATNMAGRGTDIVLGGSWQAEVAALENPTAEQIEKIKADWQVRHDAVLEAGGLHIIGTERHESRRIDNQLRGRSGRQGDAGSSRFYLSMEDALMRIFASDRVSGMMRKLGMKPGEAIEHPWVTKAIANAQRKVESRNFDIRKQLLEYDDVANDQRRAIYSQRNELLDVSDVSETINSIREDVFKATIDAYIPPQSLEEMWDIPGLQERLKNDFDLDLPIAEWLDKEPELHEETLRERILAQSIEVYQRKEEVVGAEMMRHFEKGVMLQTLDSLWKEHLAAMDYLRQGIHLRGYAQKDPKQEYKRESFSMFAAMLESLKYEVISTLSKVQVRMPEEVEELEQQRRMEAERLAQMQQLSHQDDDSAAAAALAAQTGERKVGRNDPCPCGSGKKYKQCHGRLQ

Row | Structure (SMILES) | Percent Effect [1] [%] | Percent Effect [2] [%] | Percent Effect [3] [%] | Percent Effect [4] [%] | Percent Effect [5] [%] | Percent Effect [6] [%] | Percent Effect [7] [%] | Percent Effect [8] [%] | Percent Effect [9] [%] | Percent Effect [10] [%] | Percent Effect [11] [%] | Percent Effect [12] [%] | Percent Effect [13] [%]
1 | O=C(C1CCOC1)N1C[C@H]2CN(Cc3ccccn3)C[C@H]2C1 (some centres not stated) | -0.372 | 13.5 | -0.474 | 2.96 | -5.9 | 0.293 | 6.05 | 16.2 | -9.37 | -2.63 | 6.49 | 15.4 | -0.817
2 | c1cc(CO[C@@H]2CC[C@H]3[C@H]2OCCN3Cc2ccoc2)ccn1 | -1.76 | 13.5 | 9.49 | 9.36 | -7.31 | -1.66 | 2.23 | 27.1 | 33.2 | 1.68 | 1.08 | 10.3 | 1.36
3 | Cc1n[nH]c2c1C(c1ccsc1)SCC(=O)N2 (configuration not stated) | 0.859 | 15.6 | 6.57 | 7.18 | -13.4 | -4.24 | 0.645 | 16 | 19.9 | 1.07 | 5.29 | 6.41 | -7.85
4 | c1cncc(CN2CC[C@H]3O[C@@H](COCC4CC4)CC[C@H]32)c1 | -2.96 | -2.67 | -5.28 | 10.2 | 2.62 | -0.591 | 7.23 | -2.38 | 8.64 | -10.9 | 4.25 | 6.41 | 3.34
5 | CCOCC(O)CN1CCN(C(=O)Cc2ccccc2C)CC1 (configuration not stated) | 1.46 | 13.2 | -3.28 | -1.09 | 0.779 | -8.65 | 8.43 | 8.69 | 20 | 30.3 | 0.49 | 9.76 | -8.57
6 | COc1ccc(CN2C[C@@H]3OCCN(c4ncccn4)[C@@H]3C2)cc1 | 1.18 | 0 | 3.34 | 11.4 | 2.48 | -4.13 | 2.1 | 3.61 | 22.3 | -20 | 1.06 | -1.28 | 0.371
7 | CCOCC(O)CN1CCN(C(=O)Cc2ccc3c(c2)CCO3)CC1 (configuration not stated) | 1.74 | 10.5 | 0.3 | 2.16 | 5 | -3.76 | 6.51 | 21.4 | 19.4 | 30.7 | 3.43 | 12.2 | -2.97
8 | CCc1nnc(C(C)N2CCCN(C(=O)Oc3ccccc3)CC2)o1 (configuration not stated) | -1.28 | 15.8 | -3.35 | 0.0863 | -6.34 | -6.72 | -3.55 | 12.6 | 3.97 | -15.6 | 2.13 | 5.2 | -5.08
9 | CCCN1CCN(Cc2nccn2CC)C(C)C1 (configuration not stated) | -1.91 | 13.5 | 1.06 | -5.87 | -10.4 | -2.54 | -1.67 | 8.54 | 32.2 | -11.5 | 8.91 | 8.54 | -3.53
